Assay outcomes (PubChem)
The list is not random: actives were taken first. Their share in the collection is about 4.3%.
HIF-2a block: blocks HIF-2a reporter activity; inhibition, % at 18.8 µM; 360,000 tested, 0.72% active; 786-0 RCC cells HIF-2a reporter, luciferase luminescence, overnight;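 active means inhibition of the luminescence signal of 40% or more relative to plate controls, in a single-dose primary screen at 18.75 µM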
CF NFkB inh: blocks PAF-induced NF-kB reporter in cystic fibrosis cells; KKLEB NF-kB-GFP reporter, GFP fluorescence overnight; 360,000 tested, 0.86% active; inhibition, % at 5 µM;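 active means at least 50% inhibition at 5 µM, scaled per plate between neutral and stimulator controls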;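 further: PAF is a Pseudomonas aeruginosa culture filtrate used as stimulus; plate controls were PAF-stimulated DMSO wells for no effect and unstimulated DMSO wells for full effect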
MITF TRPM1 inh: reduces MITF-dependent TRPM1 promoter luciferase signal; SK-MEL-5 TRPM1 promoter luciferase, 24 h; inhibition, % at 12.5 µM; 330,000 tested, 0.83% active; AID 488899;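 active means mean inhibition across replicates of 60% or more, whatever share of single replicates reaches that level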
KKLEB cytotox: CF airway cell cytotoxicity counter-screen | 360,000 tested, 0.36% active | KKLEB CF airway cells viability, ATPlite luminescence, overnight; hits give low values; cells stimulated with P. aeruginosa culture filtrate | activity change (cytotoxicity), % at 5 µM | AID 602141;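 active means corrected activity change at or below -50% at 5 µM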
CHOP inh: blocks CHOP induction under ER stress; CHO-K1 CHOP-promoter luciferase, tunicamycin-induced, 15-18 h; inhibition, % at 10 µM; 220,000 tested, 3.8% active;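 active means compounds that reduced the stress-induced luciferase reporter signal by more than about 70% of percent inhibition, limit read from the data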;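 further: 0% = tunicamycin plus vehicle and 100% = wells without tunicamycin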
Peg3 promoter: Peg3 promoter activity inhibition | inhibition, % at 20 µM | HeLa PEG-Prom luciferase reporter, luminescence, overnight | AID 588405 | 360,000 tested, 1.7% active;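 active means inhibition of at least 50% at 20 µM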
Starred values were filed as active, the others as inactive; . = no result given.

SMILES	HIF-2a block	CF NFkB inh	MITF TRPM1 inh	KKLEB cytotox	CHOP inh	Peg3 promoter
COc1cc(OC)c(-c2nc3ccccc3s2)cc1OC	-99.3	-33.6	0.1	-5.4	72.4*	-64.0
COC(=O)[C@H]1C[C@H](OC(=O)Nc2c(C)noc2C)[C@@]2(O)CN(S(=O)(=O)c3ccc(C)cc3)CC2[C@H]1C(=O)OC (stereo partly specified)	9.2	-2.4	.	11.2	.	2.5
CNC(=O)N(O)C1N(/N=C/c2cc(Br)ccc2O)C(=S)SC1(C)C (stereo unspecified)	2.2	-18.7	-10.8	-5.2	.	15.8
COc1ccc2cc(C3(C)NC(=O)N(CC(=O)NCC(F)(F)F)C3=O)ccc2c1 (stereo unspecified)	3.9	-9.1	-4.6	2.1	.	-1.5
CC(CC(=O)OCC(=O)Nc1ccc2[nH]c(=O)[nH]c2c1)c1ccccc1 (stereo unspecified)	12.4	10.7	-2.4	14.0	.	-5.7
CC1=C(C(=O)N2CCOCC2)CC(CC(=O)NC2CCCCC2)C(=O)N1Cc1ccccc1 (stereo unspecified)	1.6	-10.2	.	4.6	.	-10.4
CNc1oc(-c2cccc3ccccc23)nc1C#N	-78.0	-34.6	-7.5	5.7	40.9	-78.6
NC(=O)c1c(NC(=O)C2c3ccccc3Oc3ccccc32)sc2c1CCCCC2	24.5	-13.5	-6.5	16.0	73.8*	9.5
COc1ccc(OC)c(S(=O)(=O)Nc2cc3c(cc2N2CCCC2)n(C)c(=O)c(=O)n3C)c1	1.3	6.7	5.3	-1.0	.	-12.1
COc1ccccc1-c1cnc(C(O)c2ccc(SC)cc2)[nH]1 (stereo unspecified)	-24.1	-5.9	.	-4.7	.	-27.2
Cc1ccn2c(Nc3ccccc3C)c(-c3ccccn3)nc2c1	3.8	26.0	42.2	-18.2	88.2*	43.2
CCOC(=O)Cn1nc2oc(=O)c(CCN3CCN(c4ccccc4OC)CC3)c(C)c2c1C	3.8	15.8	.	1.9	.	1.4
CCOC(=O)c1c(NC(=O)CN2CCCc3ccccc32)sc(C(C)=O)c1C	-23.5	-24.7	12.5	15.7	93.0*	22.5
CCOc1cc(/C=C(/NC(C)=O)C(=O)O)cc(Cl)c1OCc1cccc(Br)c1	18.6	10.8	-9.8	0.7	-11.1	-9.0
O=C(/C=C/c1ccccc1[N+](=O)[O-])c1ccccc1Br	37.5	22.1	-9.9	-9.6	-50.3	95.8*
N#Cc1ccc(C(=O)Nc2ccc([N+](=O)[O-])cc2)c(F)c1	-98.2	-8.7	-7.2	-4.9	-3.2	-101.1
Cc1ccc(C(=O)/C=C/c2ccccc2[N+](=O)[O-])cc1	-198.3	-26.8	-39.7	-5.9	-47.6	27.8
Cc1cc(C)c2nc(SC(C)C(=O)NCC(=O)Nc3ccc(F)c(F)c3F)cc(C)c2c1 (stereo unspecified)	28.1	2.8	0.6	8.5	91.5*	24.6
Cc1cccc(-c2nnc3sc(-c4ccccc4)nn23)c1	-211.7	-37.5	-81.1	12.8	77.0*	-164.0
Cc1ccc(S(=O)(=O)N2[C@@H](c3cccc(Cl)c3)C(C(=O)O)=CC[C@H]2c2ccc3c(c2)OCO3)cc1	13.6	12.0	0.3	13.8	.	11.4
O=C(NCc1csc2ccccc12)Nc1cc(Cl)cc(Cl)c1	-12.8	2.1	-9.3	-5.0	86.3*	28.8
CCOC(=O)/C=C(\C)Sc1cc(O)c2ccccc2c1O	0.2	88.5*	82.9*	-42.7	-27.8	37.5
CC(C)(C)OC(=O)N[C@@H](Cc1ccccc1)C(=O)N1CCC(C(=O)N[C@@H](Cc2c[nH]c3ccccc23)C(=O)O)CC1	14.0	-13.7	1.9	14.3	.	0.7
c1cc(SC2CCCCC2)cc(-c2nc3cnccn3c2NC2CCCCC2)c1	37.4	72.8*	4.1	-54.6*	.	95.3*
CC(C)c1ccc(S(=O)(=O)c2cc3cc(Br)ccc3oc2=O)cc1	13.7	37.3	2.4	-25.2	88.6*	88.2*
SMILES	HIF-2a block	CF NFkB inh	MITF TRPM1 inh	KKLEB cytotox	CHOP inh	Peg3 promoter
O=C(NCc1ccco1)c1cccn2c(=O)c3cc4ccccc4cc3nc12	.	.	.	.	-54.6	.
N#C/C(=C/c1ccc(F)cc1)c1nnc(NC(=O)c2ccccc2)s1	9.4	12.1	6.1	-10.7	72.9*	10.9
O=C(Nc1nc2cc(Cl)ccc2s1)C1CCCN(S(=O)(=O)c2cccc3cccnc23)C1 (stereo unspecified)	9.1	38.6	12.9	-19.0	74.8*	59.8*
Cc1nc2ccccc2c(=O)n1NC(=O)c1cccc([N+](=O)[O-])c1	2.7	8.6	11.6	6.7	3.6	8.8
COCC(C)n1c(-c2ccc3c(c2)NC(=O)CO3)csc1=Nc1ccc(OC(F)F)cc1 (stereo unspecified)	-12.6	10.2	40.3	-11.0	88.6*	6.3
CN(C)Cc1csc(Nc2ccc(C(F)(F)F)cn2)n1	-111.1	7.3	.	-1.1	.	-44.5
O=C(CCCc1nc(-c2ccccc2)no1)Nc1cccnc1	4.8	-1.3	-8.4	-13.0	4.3	13.9
Cc1cc(/C=C2\SC(=O)N(CC(=O)Nc3ccccc3F)C2=O)c(C)n1C	4.5	-7.2	1.8	7.3	84.9*	5.9
CCOc1ccc(CNC(=O)Cn2nc(C)c3c(C)n(-c4ccc(C)cc4)nc3c2=O)cc1	2.7	-21.4	13.9	-7.3	.	-0.1
COc1ccc(CC(=O)Nc2cccc(SC)c2)cc1OC	12.4	1.7	13.1	-9.5	22.4	10.9
COc1cc(CN2CCN(c3cccc(C)c3C)CC2)cc(Br)c1O	-37.0	14.1	14.4	-11.3	90.6*	-6.1
CCCS(=O)(=O)NC(=O)C1(C)CCCN(C(=O)c2cccc(C(F)(F)F)c2)C1 (stereo unspecified)	8.7	-13.5	.	3.7	.	10.3
CCOC(=O)N1CCN(C(=O)CSc2ccc(-c3cccnc3)nn2)CC1	.	.	.	.	5.4	.
CCOC(=O)CSC1=NC(=O)/C(=C/c2ccc(Br)cc2)S1	-129.9	41.7	53.5	-16.3	101.7*	74.5*
CCCCC(CC)CN=C(N)NC(N)=NCCCCCCN=C(N)NC(N)=NCC(CC)CCCC (stereo unspecified)	97.8*	52.4*	109.8*	-17.0	.	102.6*
COc1cc(/C=C2/C(=O)ON=C2c2ccccc2)ccc1O	53.2*	-19.3	21.4	5.5	67.4	44.3
COCC(=O)NC1CCN(CC(=O)Nc2ccc(OC)cc2[N+](=O)[O-])CC1	11.1	-2.7	-6.2	0.7	-43.6	16.6
COc1ccc2nc(C)cc(NCc3cccc(C(F)(F)F)c3)c2c1	17.5	-5.7	69.0*	-2.0	.	11.9
O=C(Nc1cccc(Cl)c1N1CCCCC1)c1ccc(N2CCOCC2)c([N+](=O)[O-])c1	10.8	65.4*	-12.9	-67.8*	43.6	19.2
O=C1Cc2cc([N+](=O)[O-])ccc2N1c1c(Cl)cccc1Cl	2.4	-6.9	-7.2	6.1	.	5.3
CCOC(=O)N1CC=C2C(C#N)=C(N)C(C#N)(C#N)[C@H](c3ccc(OC(C)C)c(OCC)c3)[C@H]2C1	5.6	9.4	-6.8	-9.2	8.6	3.6
